PubChem BioAssay (NCI)
The panel holds about 79,000 compounds, 15% with a hit somewhere; the sample as a whole holds those more often. Calls of active or inactive are those of the source. Rule as the data show it: active = growth inhibition above about 70%; inactive = the rest.

Experiments:
[1] = NCI Yeast Anticancer Drug Screen. Data for the rad52 strain (AID 147);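 also: 0% = growth of vehicle-treated control cultures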; settings: S. cerevisiae rad52 mutant growth inhibition, active compounds read high
In short: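 Measured: yeast growth inhibition. System: strain with a defined DNA damage repair alteration. Reference: vehicle-treated control cultures.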

[2] = NCI Yeast Anticancer Drug Screen. Data for the rad50EPP+ strain (AID 151);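 also: 0% = growth of vehicle-treated control cultures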; settings: S. cerevisiae rad50 mutant strain, active compounds read high
In short: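 One strain with a rad50 alteration (rad50EPP+) was compound-treated, its growth then compared to that of vehicle controls.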

[3] = NCI Yeast Anticancer Drug Screen. Data for the rad50 strain (AID 155);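 also: 0% = growth of vehicle-only cultures of the same strain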; settings: S. cerevisiae rad50 strain growth inhibition, active compounds read high
In short: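 Yeast carrying a defined DNA repair defect were exposed to test compounds, and growth was compared with vehicle-treated controls to give percent inhibition.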

[4] = NCI Yeast Anticancer Drug Screen. Data for the mec2-1 strain (AID 157); settings: S. cerevisiae mec2-1 strain, active compounds read high
In short: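 Test agents were screened against the mec2-1 yeast strain, with defined DNA repair or cell cycle alteration. Growth was scored as inhibition against vehicle-only controls.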

[5] = NCI Yeast Anticancer Drug Screen. Data for the rad14 strain (AID 159);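 also: 0% = growth of vehicle-treated control cultures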; settings: S. cerevisiae rad14 strain growth inhibition, active compounds read high
In short: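 Yeast cells carrying a defined DNA-repair defect were exposed to compounds, and growth inhibition was calculated relative to vehicle-treated control cultures.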

[6] = NCI Yeast Anticancer Drug Screen. Data for the sgs1 mgt1 strain (AID 161);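 also: 0% = growth of cultures given vehicle only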; settings: S. cerevisiae sgs1 mgt1 strain, active compounds read high
In short: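 Genetically altered yeast, compound exposure, growth inhibition relative to vehicle.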

[7] = NCI Yeast Anticancer Drug Screen. Data for the CLN2oe strain (AID 163);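 also: 0% = growth of vehicle-only control cultures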; settings: S. cerevisiae CLN2oe strain, active compounds read high
In short: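 Here, growth inhibition in a cell-cycle-altered yeast strain after compound exposure was quantified against vehicle control growth.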

[8] = NCI Yeast Anticancer Drug Screen. Data for the cln2 rad14 strain (AID 165);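 also: 0% = growth equal to vehicle treated cultures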; settings: S. cerevisiae cln2 rad14 strain, active compounds read high
In short: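 Growth of compound-exposed yeast (cln2 rad14 genotype) measured and expressed as inhibition relative to vehicle.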

[9] = NCI Yeast Anticancer Drug Screen. Data for the bub3 strain (AID 167); settings: S. cerevisiae bub3 mutant strain, active compounds read high
In short: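 Compounds were applied to a genetically altered yeast strain carrying a cell-cycle control defect. Growth inhibition was scored against vehicle-treated controls.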

[10] = NCI Yeast Anticancer Drug Screen. Data for the wt2 strain (AID 169);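 also: 0% = growth of vehicle-treated yeast cultures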; settings: S. cerevisiae wt2 strain growth inhibition, active compounds read high
In short: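 Genetically defined yeast strains from a DNA-repair/cell-cycle panel were used. Compound-exposed yeast growth was measured, and the inhibition was calculated relative to vehicle treatment.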

[11] = NCI Yeast Anticancer Drug Screen. Data for the mlh1 strain (AID 171);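 also: 0% = growth of vehicle-treated control cultures of the same strain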; settings: S. cerevisiae mlh1 strain growth inhibition, active compounds read high
In short: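 Here the genetically defined yeast mutant is grown with each compound, and the extent to which its growth falls below that of vehicle-exposed cells is reported.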

[12] = NCI Yeast Anticancer Drug Screen. Data for the sgs1 strain (AID 173);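 also: 0% = growth of vehicle-only control cultures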; settings: S. cerevisiae sgs1 mutant, active compounds read high
In short: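 Relative growth inhibition, referenced to vehicle, was determined in a yeast strain with a defined alteration affecting DNA damage repair or cell cycle control after compound exposure.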

[13] = NCI Yeast Anticancer Drug Screen. Data for the mlh1 rad18 strain (AID 175); settings: S. cerevisiae mlh1 rad18 strain growth inhibition, active compounds read high
In short: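 In this whole-cell yeast screen, a strain with altered DNA damage repair is challenged with compound, and its growth is measured against matched vehicle-treated controls.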

[14] = NCI Yeast Anticancer Drug Screen. Data for the wt1 strain (AID 149);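 also: 0% = growth of vehicle-treated wt1 cultures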; settings: S. cerevisiae wt1 strain (SPY 50644) growth inhibition, active compounds read high
In short: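 Yeast wt1 strain exposed to compounds; growth inhibition measured relative to vehicle-treated controls.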

[15] = NCI Yeast Anticancer Drug Screen. Data for the rad18 strain (AID 177); settings: S. cerevisiae rad18 mutant growth inhibition, active compounds read high
In short: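 Screen uses a yeast strain with a defined lesion in DNA damage repair; compound effect is read as loss of growth compared to untreated vehicle cultures.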

[16] = NCI Yeast Anticancer Drug Screen. Data for the mgt1 strain (AID 153); settings: S. cerevisiae mgt1 mutant growth inhibition, active compounds read high
In short: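 After exposure of the mgt1 yeast mutant to compound, growth was measured and reported as inhibition compared with vehicle controls.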

[17] = at 5.0 µM (retest, dose inferred, filed as 0.5)
[18] = at 50.0 µM (retest, dose inferred, filed as 5.0)

Measured: growth inhibition

CCOC1Oc2ccccc2-c2nc(N)ncc21 (stereo unspecified)
inactive: [1]; at 1.2 µM 7% | [1]; at 3.7 µM 6% | [1]; at 11.0 µM 3% | [1]; at 33.0 µM 3% | [1]; at 100.0 µM -5% | [2]; at 1.2 µM 0% | [2]; at 3.7 µM -1% | [2]; at 11.0 µM -5% | [2]; at 33.0 µM -3% | [2]; at 100.0 µM -12% | [3]; at 1.2 µM -2% | [3]; at 3.7 µM -13% | [3]; [17] 17% | [3]; at 11.0 µM -5% | [3]; at 33.0 µM 0% | [3]; at 100.0 µM -33% | [4]; at 1.2 µM 13% | [4]; at 3.7 µM 6% | [4]; [17] 3% | [4]; at 11.0 µM -2% | [4]; at 33.0 µM -8% | [4]; [18] 39% | [4]; at 100.0 µM -15% | [5]; at 1.2 µM -3% | [5]; at 3.7 µM -5% | [5]; at 11.0 µM -4% | [5]; at 33.0 µM -1% | [5]; at 100.0 µM -4% | [6]; [17] 10% | [6]; at 50.0 µM -4.55% | [7]; at 1.2 µM 7% | [7]; at 3.7 µM 4% | [7]; at 11.0 µM -14% | [7]; at 33.0 µM -27% | [7]; at 100.0 µM 1% | [8]; [17] 22% | [8]; [18] 37% | [8]; at 50.0 µM -20.9% | [9]; at 1.2 µM 4% | [9]; at 3.7 µM -7% | [9]; [17] 2% | [9]; at 11.0 µM -12% | [9]; at 33.0 µM -5% | [9]; [18] 23% | [9]; at 50.0 µM -16.8% | [9]; at 100.0 µM -9% | [10]; at 1.2 µM -3% | [10]; at 3.7 µM -7% | [10]; at 11.0 µM -7% | [10]; at 33.0 µM -2% | [10]; at 100.0 µM -10% | [11]; at 1.2 µM 11% | [11]; at 3.7 µM 16% | [11]; at 11.0 µM 1% | [11]; at 33.0 µM 4% | [11]; at 100.0 µM -1% | [12]; at 1.2 µM 3% | [12]; at 3.7 µM 11% | [12]; at 11.0 µM 5% | [12]; at 33.0 µM -9% | [12]; at 100.0 µM -9% | [13]; [17] 12% | [13]; at 50.0 µM -21.9%
active: [3]; [18] 75% | [3]; at 50.0 µM 88.3% | [4]; at 50.0 µM 85.4% | [6]; [18] 85% | [13]; [18] 76%

Oc1cccc2cc(Cl)cnc12
active: [14]; at 33.0 µM 96% | [14]; at 100.0 µM 98% | [2]; at 11.0 µM 94% | [2]; at 33.0 µM 98% | [2]; at 100.0 µM 97% | [3]; at 33.0 µM 96% | [3]; at 50.0 µM 90.7% | [3]; at 100.0 µM 97% | [4]; at 33.0 µM 97% | [4]; at 50.0 µM 92.8% | [4]; at 100.0 µM 98% | [5]; at 33.0 µM 97% | [5]; at 100.0 µM 98% | [6]; [18] 99% | [6]; at 50.0 µM 91.7% | [7]; at 33.0 µM 95% | [7]; at 100.0 µM 94% | [8]; [18] 98% | [8]; at 50.0 µM 88.7% | [9]; at 33.0 µM 96% | [9]; [18] 99% | [9]; at 50.0 µM 91.8% | [9]; at 100.0 µM 97% | [10]; at 33.0 µM 96% | [10]; at 100.0 µM 98% | [11]; at 33.0 µM 96% | [11]; at 100.0 µM 97% | [12]; at 33.0 µM 97% | [12]; at 100.0 µM 98% | [13]; at 50.0 µM 91.2% | [15]; at 33.0 µM 96% | [15]; at 100.0 µM 97%
inactive: [14]; at 1.2 µM -28% | [14]; at 3.7 µM -39% | [14]; at 11.0 µM 20% | [2]; at 1.2 µM -11% | [2]; at 3.7 µM -2% | [3]; at 1.2 µM -29% | [3]; at 3.7 µM -13% | [3]; [17] 37% | [3]; at 11.0 µM 37% | [3]; [18] 65% | [4]; at 1.2 µM -56% | [4]; at 3.7 µM -56% | [4]; [17] 38% | [4]; at 11.0 µM 6% | [4]; [18] 69% | [5]; at 1.2 µM -27% | [5]; at 3.7 µM -13% | [5]; at 11.0 µM 28% | [6]; [17] -13% | [7]; at 1.2 µM 5% | [7]; at 3.7 µM 8% | [7]; at 11.0 µM 45% | [8]; [17] 49% | [9]; at 1.2 µM -21% | [9]; at 3.7 µM -8% | [9]; [17] 55% | [9]; at 11.0 µM 20% | [10]; at 1.2 µM -31% | [10]; at 3.7 µM -26% | [10]; at 11.0 µM 1% | [11]; at 1.2 µM -22% | [11]; at 3.7 µM -42% | [11]; at 11.0 µM 3% | [12]; at 1.2 µM -47% | [12]; at 3.7 µM -43% | [12]; at 11.0 µM 46% | [13]; [17] 44% | [13]; [18] 50% | [15]; at 1.2 µM -11% | [15]; at 3.7 µM -4% | [15]; at 11.0 µM 60%

Cc1cc(C)nc(NS(=O)(=O)c2ccc(Nc3c4ccccc4nc4c(C(=O)NCCO)cccc34)cc2)n1
inactive: [14]; at 1.2 µM -1% | [14]; at 3.7 µM -2% | [14]; at 11.0 µM -2% | [14]; at 33.0 µM -35% | [14]; at 100.0 µM -9% | [2]; at 1.2 µM -3% | [2]; at 3.7 µM 0% | [2]; at 11.0 µM 1% | [2]; at 33.0 µM 3% | [2]; at 100.0 µM -14% | [16]; at 1.2 µM 0% | [16]; at 3.7 µM -1% | [16]; at 11.0 µM -2% | [16]; at 33.0 µM -1% | [16]; at 100.0 µM 32% | [3]; at 1.2 µM -1% | [3]; at 3.7 µM 1% | [3]; [17] -17% | [3]; at 11.0 µM 6% | [3]; at 33.0 µM 25% | [3]; at 50.0 µM 39.2% | [3]; at 100.0 µM 68% | [4]; at 1.2 µM -1% | [4]; at 3.7 µM -1% | [4]; [17] -13% | [4]; at 11.0 µM 1% | [4]; at 33.0 µM 3% | [4]; [18] 6% | [4]; at 50.0 µM 3.4% | [4]; at 100.0 µM 24% | [5]; at 1.2 µM 0% | [5]; at 3.7 µM 1% | [5]; at 11.0 µM 4% | [5]; at 33.0 µM 9% | [5]; at 100.0 µM 26% | [6]; [17] -9% | [6]; [18] 56% | [6]; at 50.0 µM -10.7% | [7]; at 1.2 µM 0% | [7]; at 3.7 µM -3% | [7]; at 11.0 µM -3% | [7]; at 33.0 µM -2% | [7]; at 100.0 µM 10% | [8]; [17] 16% | [8]; [18] 6% | [9]; at 1.2 µM 0% | [9]; at 3.7 µM 0% | [9]; [17] -17% | [9]; at 11.0 µM 2% | [9]; at 33.0 µM 0% | [9]; [18] 2% | [9]; at 50.0 µM 0% | [9]; at 100.0 µM 16% | [10]; at 1.2 µM -1% | [10]; at 3.7 µM -2% | [10]; at 11.0 µM -2% | [10]; at 33.0 µM -2% | [10]; at 100.0 µM 27%
active: [3]; [18] 91% | [8]; at 50.0 µM 81.2%
